# Measurements published in publication PMC11006913.
# Where a chain is given by its changes, count along the chain named.
# Tests used:
# Assay in all cases: PBM; 200 nM protein, PBS
# Conditions in all cases: dsDNA, one strand shown
# [1] = molecular target: CRX (Homo sapiens, UniProt O43186 26-111)
# [2] = molecular target: T1, SIX6 (Homo sapiens, UniProt O95475 114-200, L167I)
# T1 sequence: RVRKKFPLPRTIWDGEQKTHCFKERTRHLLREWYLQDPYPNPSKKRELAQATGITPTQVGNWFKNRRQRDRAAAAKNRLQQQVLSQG
# [3] = molecular target: T2, SIX6 (Homo sapiens, UniProt O95475 114-200, L143V)
# T2 sequence: T1 sequence with L30V, I54L
# [4] = molecular target: T3, SIX6 (Homo sapiens, UniProt O95475 114-200, H141N)
# T3 sequence: T1 sequence with H28N, I54L
# [5] = molecular target: T4, SIX6 (Homo sapiens, UniProt O95475 114-200, T165P)
# T4 sequence: T1 sequence with T52P, I54L
# [6] = molecular target: T5, SIX6 (Homo sapiens, UniProt O95475 114-200, L167M)
# T5 sequence: T1 sequence with I54M
# [7] = molecular target: T6, SIX6 (Homo sapiens, UniProt O95475 114-200, L143M)
# T6 sequence: T1 sequence with L30M, I54L
# [8] = molecular target: T7, SIX6 (Homo sapiens, UniProt O95475 114-200, L143I)
# T7 sequence: T1 sequence with L30I, I54L
# [9] = molecular target: T8, SIX6 (Homo sapiens, UniProt O95475 114-200, T165G)
# T8 sequence: T1 sequence with T52G, I54L
# [10] = molecular target: T9, SIX6 (Homo sapiens, UniProt O95475 114-200, T139Q)
# T9 sequence: T1 sequence with T26Q, I54L
# [11] = molecular target: CRX (Homo sapiens, UniProt O43186 26-111, E42D)
# CRX (Homo sapiens, UniProt O43186 26-111, E42D), sequence (O43186 26-111 E42D): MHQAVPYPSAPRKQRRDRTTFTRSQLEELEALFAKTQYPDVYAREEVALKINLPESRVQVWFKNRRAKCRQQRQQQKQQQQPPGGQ
# [12] = molecular target: T10, SIX6 (Homo sapiens, UniProt O95475 114-200, T165A)
# T10 sequence: T1 sequence with T52A, I54L
# [13] = molecular target: T11, SIX6 (Homo sapiens, UniProt O95475 114-200, L167V)
# T11 sequence: T1 sequence with I54V
# [14] = molecular target: T12, SIX6 (Homo sapiens, UniProt O95475 114-200)
# T12 sequence: T1 sequence with I54L
# [15] = molecular target: T13, SIX6 (Homo sapiens, UniProt O95475 114-200, T165I)
# T13 sequence: T1 sequence with T52I, I54L
# [16] = molecular target: CRX (Homo sapiens, UniProt O43186 26-111, R41L)
# CRX (Homo sapiens, UniProt O43186 26-111, R41L), sequence (O43186 26-111 R41L): as the sequence (O43186 26-111 E42D) above, with R16L, D17E counted along it
# [17] = molecular target: HOXC9 (Homo sapiens, UniProt P31274 178-260, K195R)
# HOXC9 (Homo sapiens, UniProt P31274 178-260, K195R), sequence (P31274 178-260 K195R): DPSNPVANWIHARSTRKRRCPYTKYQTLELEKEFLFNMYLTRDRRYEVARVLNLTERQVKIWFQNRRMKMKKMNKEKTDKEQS
# [18] = molecular target: HOXC9 (Homo sapiens, UniProt P31274 178-260)
# HOXC9 (Homo sapiens, UniProt P31274 178-260), sequence (P31274 178-260): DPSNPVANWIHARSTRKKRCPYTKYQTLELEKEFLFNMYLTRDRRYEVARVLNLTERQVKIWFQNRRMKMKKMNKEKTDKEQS
# [19] = molecular target: HOXC9 (Homo sapiens, UniProt P31274 178-260, R193K)
# HOXC9 (Homo sapiens, UniProt P31274 178-260, R193K), sequence (P31274 178-260 R193K): as the sequence (P31274 178-260) above, with R16K counted along it
# [20] = molecular target: HOXC9 (Homo sapiens, UniProt P31274 178-260, R222W)
# HOXC9 (Homo sapiens, UniProt P31274 178-260, R222W), sequence (P31274 178-260 R222W): as the sequence (P31274 178-260) above, with R45W counted along it
# [21] = molecular target: T14, VENTX (Homo sapiens, UniProt O95231 78-163, R121Q)
# T14 sequence: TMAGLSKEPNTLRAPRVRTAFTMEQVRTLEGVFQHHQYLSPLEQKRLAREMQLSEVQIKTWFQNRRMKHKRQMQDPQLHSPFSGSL
# [22] = molecular target: T15, VENTX (Homo sapiens, UniProt O95231 78-163)
# T15 sequence: T14 sequence with Q44R
# [23] = molecular target: T16, VENTX (Homo sapiens, UniProt O95231 78-163, Y115F)
# T16 sequence: T14 sequence with Y38F, Q44R
# CRX (Homo sapiens, UniProt O43186 26-111), sequence (O43186 26-111): as the sequence (O43186 26-111 E42D) above, with D17E counted along it
sequence,measurement,setting,value
ACGCAACG,binding signal,[1],"8.38 upbm affinity estimate (log intensity, higher = more binding, comparable within an allelic series)"
same,binding signal,[2],"9.07 upbm affinity estimate (log intensity, higher = more binding, comparable within an allelic series)"
same,binding signal,[3],"9.09 upbm affinity estimate (log intensity, higher = more binding, comparable within an allelic series)"
same,binding signal,[4],"9.09 upbm affinity estimate (log intensity, higher = more binding, comparable within an allelic series)"
same,binding signal,[5],"9.22 upbm affinity estimate (log intensity, higher = more binding, comparable within an allelic series)"
same,binding signal,[6],"9.12 upbm affinity estimate (log intensity, higher = more binding, comparable within an allelic series)"
same,binding signal,[7],"9.21 upbm affinity estimate (log intensity, higher = more binding, comparable within an allelic series)"
same,binding signal,[8],"9.08 upbm affinity estimate (log intensity, higher = more binding, comparable within an allelic series)"
same,binding signal,[9],"9.2 upbm affinity estimate (log intensity, higher = more binding, comparable within an allelic series)"
same,binding signal,[10],"9.17 upbm affinity estimate (log intensity, higher = more binding, comparable within an allelic series)"
same,binding signal,[11],"8.41 upbm affinity estimate (log intensity, higher = more binding, comparable within an allelic series)"
same,binding signal,[12],"9.14 upbm affinity estimate (log intensity, higher = more binding, comparable within an allelic series)"
same,binding signal,[13],"9.19 upbm affinity estimate (log intensity, higher = more binding, comparable within an allelic series)"
same,binding signal,[14],"9.12 upbm affinity estimate (log intensity, higher = more binding, comparable within an allelic series)"
same,binding signal,[15],"9.12 upbm affinity estimate (log intensity, higher = more binding, comparable within an allelic series)"
same,binding signal,[16],"8.43 upbm affinity estimate (log intensity, higher = more binding, comparable within an allelic series)"
ACCAGCCC,binding signal,[1],"8.23 upbm affinity estimate (log intensity, higher = more binding, comparable within an allelic series)"
same,binding signal,[17],"9.73 upbm affinity estimate (log intensity, higher = more binding, comparable within an allelic series)"
same,binding signal,[11],"8.32 upbm affinity estimate (log intensity, higher = more binding, comparable within an allelic series)"
same,binding signal,[18],"9.8 upbm affinity estimate (log intensity, higher = more binding, comparable within an allelic series)"
same,binding signal,[19],"9.71 upbm affinity estimate (log intensity, higher = more binding, comparable within an allelic series)"
same,binding signal,[20],"9.62 upbm affinity estimate (log intensity, higher = more binding, comparable within an allelic series)"
same,binding signal,[16],"8.17 upbm affinity estimate (log intensity, higher = more binding, comparable within an allelic series)"
CCCCTGGA,binding signal,[1],"8.32 upbm affinity estimate (log intensity, higher = more binding, comparable within an allelic series)"
same,binding signal,[21],"7.92 upbm affinity estimate (log intensity, higher = more binding, comparable within an allelic series)"
same,binding signal,[22],"7.83 upbm affinity estimate (log intensity, higher = more binding, comparable within an allelic series)"
same,binding signal,[23],"8.01 upbm affinity estimate (log intensity, higher = more binding, comparable within an allelic series)"
same,binding signal,[11],"8.46 upbm affinity estimate (log intensity, higher = more binding, comparable within an allelic series)"
same,binding signal,[16],"8.4 upbm affinity estimate (log intensity, higher = more binding, comparable within an allelic series)"
CCGTCGCC,binding signal,[1],"8.18 upbm affinity estimate (log intensity, higher = more binding, comparable within an allelic series)"
same,binding signal,[2],"8.85 upbm affinity estimate (log intensity, higher = more binding, comparable within an allelic series)"
same,binding signal,[3],"8.91 upbm affinity estimate (log intensity, higher = more binding, comparable within an allelic series)"
same,binding signal,[4],"8.81 upbm affinity estimate (log intensity, higher = more binding, comparable within an allelic series)"
same,binding signal,[5],"9.06 upbm affinity estimate (log intensity, higher = more binding, comparable within an allelic series)"
same,binding signal,[6],"8.97 upbm affinity estimate (log intensity, higher = more binding, comparable within an allelic series)"
same,binding signal,[7],"8.82 upbm affinity estimate (log intensity, higher = more binding, comparable within an allelic series)"
same,binding signal,[8],"8.94 upbm affinity estimate (log intensity, higher = more binding, comparable within an allelic series)"
same,binding signal,[9],"8.89 upbm affinity estimate (log intensity, higher = more binding, comparable within an allelic series)"
same,binding signal,[10],"9.02 upbm affinity estimate (log intensity, higher = more binding, comparable within an allelic series)"
same,binding signal,[11],"8.26 upbm affinity estimate (log intensity, higher = more binding, comparable within an allelic series)"
same,binding signal,[12],"8.74 upbm affinity estimate (log intensity, higher = more binding, comparable within an allelic series)"
same,binding signal,[13],"8.83 upbm affinity estimate (log intensity, higher = more binding, comparable within an allelic series)"
same,binding signal,[14],"8.87 upbm affinity estimate (log intensity, higher = more binding, comparable within an allelic series)"
same,binding signal,[15],"8.79 upbm affinity estimate (log intensity, higher = more binding, comparable within an allelic series)"
same,binding signal,[16],"8.24 upbm affinity estimate (log intensity, higher = more binding, comparable within an allelic series)"
AGACTATC,binding signal,[1],"9.61 upbm affinity estimate (log intensity, higher = more binding, comparable within an allelic series)"
same,binding signal,[2],"10.2 upbm affinity estimate (log intensity, higher = more binding, comparable within an allelic series)"
same,binding signal,[3],"9.83 upbm affinity estimate (log intensity, higher = more binding, comparable within an allelic series)"
same,binding signal,[4],"10.2 upbm affinity estimate (log intensity, higher = more binding, comparable within an allelic series)"
same,binding signal,[5],"9.59 upbm affinity estimate (log intensity, higher = more binding, comparable within an allelic series)"
same,binding signal,[6],"9.99 upbm affinity estimate (log intensity, higher = more binding, comparable within an allelic series)"
same,binding signal,[7],"10.2 upbm affinity estimate (log intensity, higher = more binding, comparable within an allelic series)"
same,binding signal,[9],"10.2 upbm affinity estimate (log intensity, higher = more binding, comparable within an allelic series)"
same,binding signal,[10],"10.4 upbm affinity estimate (log intensity, higher = more binding, comparable within an allelic series)"
same,binding signal,[11],"9.51 upbm affinity estimate (log intensity, higher = more binding, comparable within an allelic series)"
same,binding signal,[12],"10.1 upbm affinity estimate (log intensity, higher = more binding, comparable within an allelic series)"
same,binding signal,[13],"10 upbm affinity estimate (log intensity, higher = more binding, comparable within an allelic series)"
same,binding signal,[14],"10.2 upbm affinity estimate (log intensity, higher = more binding, comparable within an allelic series)"
same,binding signal,[15],"10.1 upbm affinity estimate (log intensity, higher = more binding, comparable within an allelic series)"
same,binding signal,[16],"9.45 upbm affinity estimate (log intensity, higher = more binding, comparable within an allelic series)"
